# A number with no mark means an inactive call. For some of these results: Results with a measured potency or affinity are listed apart. Active and inactive are the calls of the source. Unless noted, the rule behind the calls is not given here.
# Key:
# [1] = antimalarial activity against Dd2 strain (AID 2302;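 active = growth inhibition above 50% at the single 2 µM test dose, taken to imply half-maximal potency below 2 µM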;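 note: 0% = DMSO untreated growth and 100% = chloroquine plus artemisinin killed control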); conditions: P. falciparum Dd2 in RBCs, LDH growth readout, 72 h; at 2 µM; stronger effect = higher value
# [2] = HepG2 cytotoxicity, primary screen, cytotoxicity control for P. falciparum antimalarial project, cell-based, ATP luminescence (AID 2303;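 active = inhibition above 50%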;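 note: 0% = DMSO wells and 100% = digitonin-killed cells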); conditions: HepG2 viability, 24-48 h, at 10 µM, stronger effect = higher value
# [3] = target: L-lactate dehydrogenase (Plasmodium falciparum (isolate CDC / Honduras)) (UniProt Q27743); assay: PfLDH activity inhibition – cell lysate, 3D7 strain, counter-screen for P. falciparum growth inhibition project (AID 2304);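 note: 0% = vehicle and 100% = reference inhibitor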; conditions: P. falciparum 3D7 crude extract, LDH APAD/NBT absorbance; at 2 µM; stronger effect = higher value
# Sequence of L-lactate dehydrogenase (Plasmodium falciparum (isolate CDC / Honduras)) (Q27743 whole entry, looked up): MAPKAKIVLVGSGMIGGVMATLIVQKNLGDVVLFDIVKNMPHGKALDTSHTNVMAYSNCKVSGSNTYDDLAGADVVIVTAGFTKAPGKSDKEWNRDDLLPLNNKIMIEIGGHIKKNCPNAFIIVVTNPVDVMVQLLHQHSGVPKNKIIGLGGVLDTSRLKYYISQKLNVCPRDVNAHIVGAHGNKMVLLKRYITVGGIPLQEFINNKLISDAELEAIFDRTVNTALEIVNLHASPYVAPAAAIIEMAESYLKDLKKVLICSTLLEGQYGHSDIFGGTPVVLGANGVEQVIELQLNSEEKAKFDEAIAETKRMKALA
# [4] = inhibition of 3D7 malaria parasite growth – strain 3D7 (AID 2306);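 note: 0% = DMSO wells and 100% = chloroquine plus artemisinin control wells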; conditions: P. falciparum 3D7 erythrocytic growth, LDH absorbance, 72 h; at 2 µM; stronger effect = higher value
# [5] = target: Calcium-dependent protein kinase 1 (Plasmodium falciparum (isolate 3D7)) (UniProt P62344); assay: PfCDPK1 kinase inhibitors, biochemical, TCAMS library (AID 1159585; cut-off not given, nearly all actives have IC50 up to about 0.98 µM;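 note: inhibitors leave more ATP so luminescence rises with inhibition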); conditions: recombinant PfCDPK1, Kinase-Glo ATP depletion luminescence
# Sequence of Calcium-dependent protein kinase 1 (Plasmodium falciparum (isolate 3D7)) (P62344 whole entry, looked up): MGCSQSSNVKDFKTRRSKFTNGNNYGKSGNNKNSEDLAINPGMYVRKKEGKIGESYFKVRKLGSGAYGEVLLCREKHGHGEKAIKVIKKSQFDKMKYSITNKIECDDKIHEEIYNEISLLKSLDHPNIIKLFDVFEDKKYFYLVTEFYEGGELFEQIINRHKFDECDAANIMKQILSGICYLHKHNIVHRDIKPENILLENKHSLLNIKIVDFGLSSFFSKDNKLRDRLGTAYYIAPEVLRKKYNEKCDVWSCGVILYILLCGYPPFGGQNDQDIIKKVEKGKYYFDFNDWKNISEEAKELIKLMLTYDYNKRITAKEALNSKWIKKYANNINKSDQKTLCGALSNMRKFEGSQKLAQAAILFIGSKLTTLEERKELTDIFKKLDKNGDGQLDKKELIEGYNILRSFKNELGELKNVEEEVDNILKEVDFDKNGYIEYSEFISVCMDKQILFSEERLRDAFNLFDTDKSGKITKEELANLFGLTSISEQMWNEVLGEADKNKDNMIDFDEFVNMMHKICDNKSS
# [6] = target: Plasmodium falciparum protein kinase 6 (PK6, PF3D7_1337100) (UniProt Q8IDW1); assay: PfPK6 kinase inhibitors, biochemical, TCAMS library (AID 1159586); conditions: recombinant PfPK6, Kinase-Glo ATP depletion luminescence
# Sequence of Plasmodium falciparum protein kinase 6 (PK6, PF3D7_1337100) (Q8IDW1 1-305): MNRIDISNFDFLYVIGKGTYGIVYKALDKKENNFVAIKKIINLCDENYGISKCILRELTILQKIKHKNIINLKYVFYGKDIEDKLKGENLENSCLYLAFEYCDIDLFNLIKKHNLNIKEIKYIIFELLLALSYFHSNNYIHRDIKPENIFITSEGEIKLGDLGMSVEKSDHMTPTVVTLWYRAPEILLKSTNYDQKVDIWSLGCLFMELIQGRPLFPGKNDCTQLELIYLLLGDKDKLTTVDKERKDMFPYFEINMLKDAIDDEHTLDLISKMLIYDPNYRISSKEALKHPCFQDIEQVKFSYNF
# [7] = target: Protein kinase 7 (PK7), Plasmodium falciparum 3D7 (PF3D7_0213400) (UniProt Q7YTF7); assay: inhibition of Plasmodium PK7 catalytic activity – biochemical, TCAMS antimalarial set, Kinase-Glo luminescence (AID 1159587); conditions: recombinant PfPK7, Kinase-Glo ATP depletion luminescence
# Sequence of Protein kinase 7 (PK7), Plasmodium falciparum 3D7 (PF3D7_0213400) (Q7YTF7 1-343): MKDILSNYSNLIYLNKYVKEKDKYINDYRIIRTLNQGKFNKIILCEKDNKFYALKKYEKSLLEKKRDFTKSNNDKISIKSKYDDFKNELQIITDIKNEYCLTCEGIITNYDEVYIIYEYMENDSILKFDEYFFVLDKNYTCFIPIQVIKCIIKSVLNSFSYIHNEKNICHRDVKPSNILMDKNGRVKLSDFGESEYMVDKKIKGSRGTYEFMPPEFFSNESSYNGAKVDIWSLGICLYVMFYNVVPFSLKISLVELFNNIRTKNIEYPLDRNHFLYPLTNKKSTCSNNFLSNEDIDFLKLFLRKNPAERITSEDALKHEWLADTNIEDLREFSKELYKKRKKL
# [8] = target: Calcium-dependent protein kinase 4 (Plasmodium falciparum (isolate 3D7)) (UniProt Q8IBS5); assay: PfCDPK4 kinase inhibitors, biochemical, TCAMS library (AID 1159588; cut-off not given, nearly all actives have IC50 up to about 0.91 µM); conditions: recombinant PfCDPK4, Kinase-Glo ATP depletion luminescence
# Sequence of Calcium-dependent protein kinase 4 (Plasmodium falciparum (isolate 3D7)) (Q8IBS5 whole entry, looked up): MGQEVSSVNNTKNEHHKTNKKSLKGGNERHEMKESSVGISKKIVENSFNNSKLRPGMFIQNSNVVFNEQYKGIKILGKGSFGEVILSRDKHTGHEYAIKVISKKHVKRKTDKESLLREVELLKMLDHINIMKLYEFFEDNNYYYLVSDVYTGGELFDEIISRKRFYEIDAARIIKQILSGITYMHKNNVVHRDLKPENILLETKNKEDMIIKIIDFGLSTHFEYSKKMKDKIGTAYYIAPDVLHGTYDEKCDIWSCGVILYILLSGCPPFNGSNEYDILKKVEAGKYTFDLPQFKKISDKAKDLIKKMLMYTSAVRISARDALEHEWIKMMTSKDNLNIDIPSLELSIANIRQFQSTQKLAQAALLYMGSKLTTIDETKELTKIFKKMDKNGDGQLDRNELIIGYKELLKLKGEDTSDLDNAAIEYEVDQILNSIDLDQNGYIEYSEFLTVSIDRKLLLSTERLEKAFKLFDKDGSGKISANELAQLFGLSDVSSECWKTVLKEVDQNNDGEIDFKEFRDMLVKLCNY
Structure (SMILES),growth inhibition [1],inhibition [2],inhibition [3],growth inhibition [4],outcome [5],outcome [6],outcome [7],outcome [8]
CC(C)Sc1nc2c(c(=O)n1CCc1ccccc1)C1(CCCC1)Cc1ccccc1-2,88% (active),-3%,-4%,102% (active),inactive,inactive,inactive,inactive
Cc1nc2nc(N)nc(N)c2c(C)c1Cc1cccs1,2%,66% (active),-1%,95% (active),inactive,inactive,inactive,inactive
FC(F)(F)c1ccc2nc(-c3ccc(-c4ccc(CNCCN5CCNCC5)cc4)s3)[nH]c2c1,79% (active),17%,-2%,94% (active),inactive,inactive,inactive,inactive
O=C(NCc1ccccc1)c1ccc(C(=O)NCC2CNCCO2)cc1 (stereo not drawn),-1%,4%,-4%,92% (active),inactive,inactive,inactive,inactive
Cc1cc(NC(=O)NCCN2CCC(NS(=O)(=O)c3cccc(Br)c3)C2)c2ccccc2n1 (stereo not drawn),58% (active),0%,-2%,99% (active),inactive,inactive,inactive,inactive
O=C(Nc1cccc(-c2ccc(-c3nc4ccc(F)cc4[nH]3)cc2)c1)c1ccncc1,96% (active),52% (active),-5%,101% (active),inactive,inactive,inactive,inactive
COc1cccc(-c2cccc(-c3ccc(NC(=O)c4ccc([N+](=O)[O-])o4)cc3)n2)c1,94% (active),98% (active),6%,97% (active),inactive,inactive,inactive,inactive
COc1cc(NC(=O)Nc2ccc([N+](=O)[O-])cc2OC)c(OC)cc1Cl,6%,38%,3%,87% (active),inactive,inactive,inactive,inactive
CCCCC1=CC2C(=O)C(C(=O)OC)=CN=C2C=C1OCc1ccccc1 (stereo not drawn),98% (active),7%,2%,99% (active),inactive,inactive,inactive,inactive
Cc1ccccc1C1CCN(C2CCC(NC(=O)c3ccc(-c4ccccc4F)o3)CC2)CC1 (stereo not drawn),66% (active),42%,1%,99% (active),inactive,inactive,inactive,inactive
O=C(Nc1ccc([N+](=O)[O-])cc1)Nc1cc(C(F)(F)F)ccc1F,46%,8%,-4%,89% (active),inactive,inactive,inactive,inactive
CN(C)CCOc1cc(NC(=O)Nc2ccc(-c3ccccc3)cc2Cl)ccc1I,93% (active),25%,3%,102% (active),inactive,inactive,inactive,inactive
O=[N+]([O-])c1cccc(C=NNc2nc(Nc3ccccc3)nc(Nc3ccccc3)n2)c1,55% (active),10%,3%,99% (active),inactive,inactive,inactive,inactive
O=C(Nc1ccc(Cl)c(Cl)c1)N(Cc1ccccc1Br)C1CCNCC1,8%,13%,7%,96% (active),inactive,inactive,inactive,inactive
CCN1CCC(N(CCCCCCc2ccc(C(F)(F)F)cc2)C(=O)Cn2c(CCc3cccc(F)c3F)cc(=O)c3ccccc32)CC1,82% (active),32%,-7%,88% (active),inactive,inactive,inactive,inactive
O=C(Cc1cnc[nH]1)Nc1cccc(-c2cccc(-c3nc4ccc(F)cc4[nH]3)c2)c1,97% (active),21%,2%,101% (active),inactive,inactive,inactive,inactive
CN1CCN(c2ccnc3ccc(NC(=O)Cc4ccc5ccccc5c4)cc23)CC1,89% (active),6%,-2%,100% (active),inactive,inactive,inactive,inactive
CN1CCN(c2ccc(-c3cccc(NC(=O)c4ccc5ccccc5c4)c3)nn2)CC1,26%,17%,-2%,94% (active),inactive,inactive,inactive,inactive
CCN(CC)CCCC(C)N=C(Nc1ccc(C#N)cc1O)Nc1ccccc1Br (stereo not drawn),-2%,4%,2%,89% (active),inactive,inactive,inactive,inactive
COCCNCc1nc(-c2ccc3c(Nc4ccc(Cl)cc4F)ccnc3c2)cs1,100% (active),-4%,-1%,101% (active),inactive,inactive,inactive,inactive
N#Cc1ccc(CN2CCC(Oc3ccc(NC(=O)c4cccs4)cc3Cl)CC2)cc1,96% (active),26%,-1%,95% (active),inactive,inactive,inactive,inactive

Structure (SMILES),growth inhibition [1],inhibition [2],inhibition [3],growth inhibition [4],outcome [5],outcome [6],outcome [7],outcome [8]
CCN(CC)CCN(Cc1ccc(-c2ccc(C(F)(F)F)cc2)cc1)C(=O)Cn1c(CCc2cccc(F)c2F)nc(=O)c2cc(F)c(F)cc21,56% (active),41%,-5%,100% (active),inactive,inactive,inactive,inactive
CCN(CCCN1CCCCC1)c1cc(C)nc(Nc2cc(C)ccc2C)n1,42%,34%,2%,93% (active),inactive,inactive,inactive,inactive
COc1ccc(CNC2CCN(C)CC2)cc1-c1ccc(S(=O)(=O)NCC2CCCO2)s1 (stereo not drawn),18%,18%,5%,95% (active),inactive,inactive,inactive,inactive
O=C(c1cccc(Br)c1)N1CCN(c2ccc([N+](=O)[O-])c(NC3CC3)c2)CC1,100% (active),5%,3%,99% (active),inactive,inactive,inactive,inactive
COCCNC(=O)c1ccc(OC2CCN(CC(C)=Cc3ccccc3)CC2)c(Cl)c1,95% (active),18%,2%,94% (active),inactive,inactive,inactive,inactive
CN1CCN(c2cc(NC(=O)c3ccc(-c4ccc(C#N)cc4)cc3)ccc2Cl)CC1,94% (active),29%,-5%,101% (active),inactive,inactive,inactive,inactive
CC(C)(C)c1cc(C(=O)N2CCN(c3ncnc4ccsc34)CC2)n(Cc2ccccc2)n1,83% (active),2%,-8%,95% (active),inactive,inactive,inactive,inactive
CC(CCCC(=O)Nc1ccc(CC(C)NCCc2cccc(Cl)c2)cc1)NCCc1cccc(Cl)c1 (stereo not drawn),14%,98% (active),-3%,101% (active),inactive,inactive,inactive,inactive
COc1ccc(-n2ccnc2SCC(=O)Nc2cc(C(F)(F)F)ccc2Cl)c(OC)c1,76% (active),0%,-8%,98% (active),inactive,inactive,inactive,inactive
CCc1c(C)nc(-n2nc(C)cc2NC(=O)CC(c2ccccc2)c2ccccc2)[nH]c1=O,98% (active),41%,-3%,97% (active),inactive,inactive,inactive,inactive
Cc1ccc(-c2ccc(Cl)cc2Oc2cnc(N)nc2N)o1,3%,15%,-2%,102% (active),inactive,inactive,inactive,inactive
COc1ccc(CNCc2cccc(-c3ccc(-c4nc5c(C)cccc5[nH]4)cc3)c2)cc1,70% (active),23%,7%,101% (active),inactive,inactive,inactive,inactive
O=C(c1cc(-c2ccco2)[nH]n1)N1CCN(S(=O)(=O)c2ccc(Br)cc2)CC1,90% (active),1%,-5%,95% (active),inactive,inactive,inactive,inactive
Cc1nc(-c2ccc(C#N)cc2)sc1C(=O)NCCCCN1CCC(c2ccc3c(c2OCCO)CCCC3)CC1,10%,14%,6%,99% (active),inactive,inactive,inactive,inactive
CC(C)(C)OC(=O)C1CCCN(Cc2ccc(-c3cccc(-c4nc5ccccc5[nH]4)c3)cc2)C1 (stereo not drawn),27%,37%,4%,93% (active),inactive,inactive,inactive,inactive
Cc1ccc(Cc2c(N)nc3nc(N)nc(N)c3c2C)cc1,8%,59% (active),4%,95% (active),inactive,inactive,inactive,inactive
Cc1cc(C(=O)OCC(N)=O)c(C)n1-c1ccc(F)cc1,96% (active),-12%,1%,97% (active),inactive,inactive,inactive,inactive
CN1CCN(CCCN(Cc2ccc(-c3ccc(CNCc4ccc5c(c4)OCO5)cc3)cc2)C(=O)CCC2CCCC2)CC1,85% (active),55% (active),8%,99% (active),inactive,inactive,inactive,inactive
CC(=O)N[C@H](C(=O)Nc1cccc(-c2ccc(-c3nc4c(C)cccc4[nH]3)s2)c1)C(C)C,29%,33%,2%,93% (active),inactive,inactive,inactive,inactive
CC(C)(C(=O)Nc1ccc(N2CCC3(CCCN(CC4CC4)C3)CC2)c(Cl)c1)c1cccc(C(F)(F)F)c1,0%,27%,4%,92% (active),inactive,inactive,inactive,inactive
